Screening data from PubChem BioAssay.
SNCA viab count: counter-screen for SNCA expression inhibitors: cell viability | HEK-293-SNCA-luc viability, GF-AFC fluorescence, 24 h | Potency, µM (top dose mostly 57.1 µM), most hits filed as cytotoxic | hit rate 0.12% among 150,000; note: nearly all actives have a fitted effect of over 30% in size
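Cytotoxicity counterscreen: after 24 h compound treatment of genome-edited SNCA-luciferase HEK-293 cells, live-cell protease substrate GF-AFC read by fluorescence after 30 min; activity scaled between DMSO (0%) and medium-only (-100%), curves Hill-fitted.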
IP6K1 inhibitor: blocks human inositol hexakisphosphate kinase 1. Q92551. IP6K1 kinase, ADP-Glo luminescence, 2 h; stronger effect = lower value. activity change, % (series mostly up to about 58 µM). hit rate 0.81% among 140,000. AID 1645851; in the data active = activity change below about -25%
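ADP-Glo luminescence measures ADP made by human IP6K1 during a 2 h RT reaction with ATP/IP6 (mix at 1.3 mM/130 uM); top library doses 57.5 and 19.1 uM final.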
KDM5B inhibitor: blocks human KDM5B histone demethylase activity; Q9UGL1; KDM5B demethylase, FDH-coupled NADH fluorescence (FDH is formaldehyde dehydrogenase); Potency, µM (highest dose often 57.7 µM), most hits filed as inhibitors; hit rate 2.6% among 220,000; note: nearly all actives have a fitted effect of over 70% in size
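Inhibition is measured as reduced NADH fluorescence generation from FDH coupling to formaldehyde release. Truncated KDM5BΔAP at 200 nM final acts on H3K4me3 peptide (12.5 µM in substrate mix) in pH 7.5 HEPES buffer with Tween-20, 30 min, room temperature.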
SNCA expr inhib: reduces expression of the alpha-synuclein gene; HEK-293 SNCA-luciferase knock-in, luminescence, 24 h; Potency, µM (titrated, usually from 57.2 µM), usual class: inhibitors; hit rate 0.17% among 140,000; note: nearly all actives have a fitted effect of over 45% in size
Each line names hits and unclear results; the compound was inactive in the other large screens. Compounds with a hit are over-represented: about 2.8% of the library has one in this group of screens. Unless noted, calls come from the whole dose curve; as a rule, active = well fitted curve in the direction sought with a large enough effect; inconclusive = small, poorly fitted or top-dose-only effect, or another doubt; inactive = no such curve, though single readings can be large; an effect the other way counts as inactive or inconclusive.

COc1ccc(Nc2ccnc(N3CCN(C(=O)c4ccccc4Cl)CC3)n2)cc1	none (no result: KDM5B inhibitor)
COc1cccc(CNC(=O)Cn2ccn3nc4c(c3c2=O)CCCC4)c1	KDM5B inhibitor 25µM
CCNc1ncc(C(=O)N[C@H](c2cccs2)C2CC(O)C2)cn1 (stereo partly drawn)	KDM5B inhibitor 22.4µM, SNCA expr inhib inconclusive
COc1ccc(-c2ccnc3nc(C(C)C)nn23)cc1OC	KDM5B inhibitor 28µM
CC(=O)C1=CC[C@H]2[C@@H]3CC=C4C[C@@H](O)CC[C@]4(C)[C@H]3CC[C@]12C	none (no result: SNCA viab count, IP6K1 inhibitor, SNCA expr inhib)
COCCNC(=O)c1ccc2c(c1)N(C)C(CC(=O)NC1CCOCC1)CO2 (stereo not drawn)	KDM5B inhibitor 32µM
Cc1ccc(-c2cc(C(F)F)n3ncc(C#N)c3n2)cc1	none (no result: SNCA viab count, IP6K1 inhibitor, SNCA expr inhib)
CCc1cc(NCC(c2ccc(C)o2)N2CCOCC2)n2nccc2n1 (stereo not drawn)	KDM5B inhibitor 32µM
Cc1cc2c(-c3ccccc3F)nc(-c3c(C)noc3C)cc2[nH]1	KDM5B inhibitor 35µM
COCCNC(=O)C(C)(C)Oc1nn(Cc2cccc(Cl)c2)c2ccccc12	SNCA viab count inconclusive
CN(C)c1cc(=O)c2ccnc(-c3ccc(F)c(Cl)c3)c2o1	KDM5B inhibitor 35µM
Cc1ccc(-c2csc(Nc3ccc(O)cc3)n2)cc1C	none (no result: SNCA viab count, IP6K1 inhibitor, SNCA expr inhib)
C=CCNC(=O)CC1COc2ccc(C(=O)NCCOC)cc2N1C (stereo not drawn)	KDM5B inhibitor 28µM
Cc1nn(Cc2ccccc2)c(C)c1[C@@H]1C=C[C@@H](NC(=O)c2ccco2)C1	KDM5B inhibitor inconclusive
COc1ccc(CNS(=O)(=O)c2cc3c(cc2C)n(C)c(=O)c(=O)n3C)cc1	none
O=C(NCCCN1CCCc2ccccc21)c1cccnc1N1CC2CC(C1)[C@H]1CCCC(=O)N1C2 (stereo partly drawn)	KDM5B inhibitor 28µM
O=c1cc(N2CCOCC2)oc2c(NC3CCOCC3)nccc12	KDM5B inhibitor 35µM
COc1cccc(-c2cc3c(=O)n(CCNC(=O)Cc4ccc(F)cc4)ccn3n2)c1	none
COCc1cn2c(=O)n(C)cc(-c3ccnc(OC)c3)c2n1	KDM5B inhibitor 32µM
CN(C)CCNC(=O)c1nc2nc(-c3ccccc3)c(-c3ccccc3F)cc2n1C	none
O=C(Cn1nc2c(cc1=O)CCCCC2)NC1CCCc2c1[nH]c1c(Cl)cccc21 (stereo not drawn)	none
CC(CCc1ccccc1)NC(=O)Cn1ccn2nc3c(c2c1=O)CCCC3 (stereo not drawn)	KDM5B inhibitor 20µM
COCCNC(=O)c1ccc2c(c1)N(C)C(CC(=O)NCC(F)(F)F)CO2 (stereo not drawn)	KDM5B inhibitor 20µM
COc1ccc(C(=O)NCc2nnc3c(-c4nc(C5CC5)no4)cccn23)c(C)c1	SNCA expr inhib inconclusive
CC1(COc2ccc3[nH]ccc3c2)COc2ccc(C(=O)NC3CC3)cc2N1 (stereo not drawn)	KDM5B inhibitor 32µM
CC(=O)c1cc(Br)ccc1OCc1ccc(Cl)c(Cl)c1	none (no result: SNCA viab count, IP6K1 inhibitor, SNCA expr inhib)
Cc1ccc(C(=O)N2CCCC3(C2)C(=NC2CCCC2)NC(=O)N3c2cccnc2)cc1 (stereo not drawn)	none
COc1ccc(-c2cc3c(nc2-c2ccccc2)nc(C(=O)NCCN(C)C)n3C)cn1	none
Cn1c(CNC(=O)c2cc[nH]c2C2CCCNC2)nc2ccccc21 (stereo not drawn)	KDM5B inhibitor 32µM
Clc1ccc(N/N=C/C(Br)=C/c2ccccc2)cc1	none (no result: SNCA viab count, IP6K1 inhibitor, SNCA expr inhib)
Cc1cn2nc(C(=O)NCCCc3ccccc3)cc2c(N2CCCC2)n1	KDM5B inhibitor 25µM
CCOP(=O)(OCC)c1nc(C(c2ccccc2)c2ccccc2)oc1NCc1cccnc1	none (no result: SNCA viab count, IP6K1 inhibitor, SNCA expr inhib)
CCCc1noc(-c2ccn3c(CNC(=O)c4cc(F)ccc4F)nnc3c2)n1	KDM5B inhibitor 32µM
CC1(COCC2CC2)COc2ccc(C(=O)Nc3ccc4[nH]ccc4c3)cc2N1 (stereo not drawn)	SNCA viab count inconclusive, SNCA expr inhib 7.1µM
CN1Cc2ccc(N3CCOCC3)nc2C(C)(C(=O)NCc2ccccc2)C1 (stereo not drawn)	KDM5B inhibitor inconclusive
Cn1ncc2c(C(=O)Nc3cccc(F)c3)cc(-c3cccc(F)c3)nc21	none (no result: SNCA viab count, KDM5B inhibitor, SNCA expr inhib)
CC1=C[C@@H](CN2CCOCC2)[C@H](C(C)C)C[C@H]1Cc1nnc(-c2ccc(N(C)C)cc2)o1	KDM5B inhibitor 35µM
COCCN1CCC2(C1)CN(C)c1ccc(C(=O)Nc3ccccc3)cc12 (stereo not drawn)	KDM5B inhibitor 25.1µM, SNCA expr inhib 10µM
CCONC(=O)c1cc2cc(C)ccc2o1	none (no result: SNCA viab count, IP6K1 inhibitor, SNCA expr inhib)
CCC1CCCCN1C(=O)CCc1ccsc1 (stereo not drawn)	none (no result: SNCA viab count, IP6K1 inhibitor, SNCA expr inhib)
Cc1[nH]c(=O)c(C#N)cc1C(=O)N1CCC2(CC1)C(=O)Nc1ccccc12	KDM5B inhibitor 22µM
COc1ccc2c(c1)O/C(=C\c1ccc(OS(C)(=O)=O)cc1)C2=O	none (no result: SNCA viab count, IP6K1 inhibitor, SNCA expr inhib)
CC(C)S(=O)(=O)NCC1Cn2cccc2CN1Cc1ccccc1 (stereo not drawn)	KDM5B inhibitor inconclusive
CC(O)c1cc2n(n1)CCN(C(=O)c1nc3ccccc3n(C)c1=O)C2 (stereo not drawn)	KDM5B inhibitor 25.1µM
CC(=O)N1CCCN(c2ncnc3c2CN(C2CCCNCC2)C(=O)CN3C)CC1 (stereo not drawn)	none
O=C(CSc1nc(C(F)(F)F)nc2ccccc12)NC1CCCC1	none (no result: SNCA viab count, IP6K1 inhibitor, SNCA expr inhib)
Cc1oc(-c2ccccc2)nc1CC(=O)Nc1ccc(S(=O)(=O)NC2CC2)cc1	none (no result: SNCA viab count, IP6K1 inhibitor, SNCA expr inhib)
FC(F)(F)C1CN(c2ccc3cc(Cl)ccc3n2)CCO1 (stereo not drawn)	KDM5B inhibitor 14.1µM
CCOC(=O)N1CCN(S(=O)(=O)c2cc(Cl)c(C)cc2OCC)CC1	none (no result: SNCA viab count, IP6K1 inhibitor, SNCA expr inhib)
CN1Cc2cccn2CC1CNC(=O)c1ccnn1C (stereo not drawn)	KDM5B inhibitor 22µM, SNCA expr inhib inconclusive
COC(=O)c1nc2ccccc2nc1N1CCN(Cc2ccccc2)CC1	none (no result: SNCA viab count, IP6K1 inhibitor, SNCA expr inhib)
COc1ccc(-c2nccn3cc(C(=O)NCCc4cccnc4)nc23)cc1	KDM5B inhibitor 28µM
COCCNC(=O)c1ccc2c(c1)N(C)C(CC(=O)Nc1ccc[nH]c1=O)CO2 (stereo not drawn)	KDM5B inhibitor 28µM
COc1cc(F)ccc1-c1cc2c(nc1-c1ccccc1)nc(C(=O)NCCN(C)C)n2C	KDM5B inhibitor 31.6µM
CC(C)c1ccc(CNC(=O)c2noc(-c3ccc4c(c3)OCO4)n2)cc1	KDM5B inhibitor 25µM
CC(C)(C)c1nc(C(=O)N2CCN(c3ncccn3)CC2)n2ccccc12	KDM5B inhibitor 79µM
COC(=O)c1ccccc1NC(=O)N1CCC[C@@H](O)[C@H](NC(=O)c2ccc(OCc3ccccc3)cc2)C1	KDM5B inhibitor 25µM
OC[C@@H]1CN(Cc2cccc3[nH]ccc23)C[C@H]1c1ccncc1	KDM5B inhibitor 25µM
